Data from PubChem BioAssay (Tox21).
Inconclusive results are not listed. The source made the active and inactive calls. Unless noted, the call rests on the fitted dose curve; in most records, active means well fitted curve in the direction sought with a large enough effect in the repeat runs; inconclusive means weak or mixed curves; inactive means no such curve, though single readings can be large; an effect the other way counts as inactive or inconclusive.

Tests used:
[1] = qHTS assay to identify small molecule antagonists of the sonic hedgehog signaling (Shh) pathway (AID 1259369; calls by dose curve; further: nearly all actives have a fitted effect of over 45% in size)
Summary of the method: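 Antagonist mode: compound added to 3T3 Gli1-Luc cells followed by conditioned-medium stimulation, 24 h at 37 C, 5% CO2. Inhibition taken as loss of Gli1-driven luciferase luminescence.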

[2] = qHTS assay to identify small molecule agonists of the androgen receptor (AR) signaling pathway in the presence of an antagonist - cell viability counter screen (AID 1259379);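 further: MDA-kb2 human breast cancer cells carrying an MMTV luciferase reporter; series mostly up to about 92 µM; nearly all actives have a fitted effect of over 25% in size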
Summary of the method: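 Cytotoxicity counter-screen run in the same wells as the nilutamide-challenged (3.0 µM final) AR agonist assay in MDA-kb2 cells. Compounds tested at 15 concentrations for 16 h, 37 °C without CO2; CellTiter-Fluor fluorescence read.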

[3] = qHTS assay to identify small molecule agonists of the estrogen receptor beta (ER-beta) signaling pathway - cell viability counter screen (AID 1259380); further: nearly all actives have a fitted effect of over 30% in size
Summary of the method: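 Cell viability counter screen: CellTiter-Glo luminescence (30 min, room temperature) measured in the same wells as the beta-lactamase readout, after 16 hr compound exposure at 37C of ER-beta-bla HEK293T cells in 2% charcoal-stripped FBS medium.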

[4] = qHTS assay to identify small molecule antagonists of the estrogen receptor beta (ER-beta) signaling pathway - cell viability counter screen (AID 1259382);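 further: HEK293T cells carrying ER-beta-UAS-bla reporter stimulated with estradiol; series mostly up to about 92 µM; nearly all actives have a fitted effect of over 55% in size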
Summary of the method: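 Cytotoxicity was measured in the same wells by CellTiter-Glo luminescence after 30 min at room temperature. Cells were ER-beta-bla HEK293T in charcoal-stripped serum, given compound together with 1 nM E2 and incubated 16 h at 37C.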

[5] = molecular target: Estrogen receptor (Homo sapiens) (UniProt P03372); experiment: qHTS assay to identify small molecule agonists of the estrogen receptor alpha (ER-alpha) signaling pathway in the presence of an antagonist (AID 1259383; calls by dose curve; further: top concentration of the series differs between compounds; nearly all actives have a fitted effect of over 15% in size)
Sequence of Estrogen receptor (Homo sapiens) (P03372 whole entry, looked up): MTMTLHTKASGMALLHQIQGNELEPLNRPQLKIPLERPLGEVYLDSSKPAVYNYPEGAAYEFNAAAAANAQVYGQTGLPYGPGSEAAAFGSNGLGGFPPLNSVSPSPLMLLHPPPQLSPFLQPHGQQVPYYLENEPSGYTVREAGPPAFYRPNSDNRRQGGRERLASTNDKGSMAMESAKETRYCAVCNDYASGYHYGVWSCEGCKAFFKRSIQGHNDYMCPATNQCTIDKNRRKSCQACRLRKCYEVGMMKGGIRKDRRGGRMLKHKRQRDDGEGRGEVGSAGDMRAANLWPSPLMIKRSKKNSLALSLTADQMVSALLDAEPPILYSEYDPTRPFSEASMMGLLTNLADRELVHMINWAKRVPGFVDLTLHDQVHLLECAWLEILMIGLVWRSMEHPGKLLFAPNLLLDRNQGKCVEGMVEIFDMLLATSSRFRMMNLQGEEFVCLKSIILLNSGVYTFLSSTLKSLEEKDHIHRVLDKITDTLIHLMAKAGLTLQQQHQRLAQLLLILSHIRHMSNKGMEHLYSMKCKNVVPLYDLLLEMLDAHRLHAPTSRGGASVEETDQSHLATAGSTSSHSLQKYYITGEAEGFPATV
Summary of the method: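 Agonist-mode confirmation run in the presence of 10.0nM (final) ICI-182,780 antagonist. The reporter was ERE-driven luciferase in VM7Luc4E2 cells, grown in charcoal-stripped serum. Cells were exposed to 15-concentration compound series for 22hr, then ONE-Glo luminescence was read.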

[6] = qHTS assay to identify small molecule agonists or antagonists of the thyroid stimulating hormone receptor (TSHR) signaling pathway - wild type cell line counter screen (AID 1259384; calls by dose curve)
Summary of the method: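 Wild-type Hek293 cells, 800/well, 18 h at 37C, then compound with Ro20-1724 for 30 min RT. cAMP by HTRF (cAMP-d2/anti-cAMP cryptate), 1 h RT, fluorescence read. 15 concentrations, triplicates.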

[7] = molecular target: Thyrotropin receptor (Homo sapiens) (UniProt P16473); experiment: qHTS assay to identify small molecule antagonists of the thyroid stimulating hormone receptor (TSHR) signaling pathway (AID 1259385; calls by dose curve; further: nearly all actives have a fitted effect of over 20% in size)
Sequence of Thyrotropin receptor (Homo sapiens) (P16473 whole entry, looked up): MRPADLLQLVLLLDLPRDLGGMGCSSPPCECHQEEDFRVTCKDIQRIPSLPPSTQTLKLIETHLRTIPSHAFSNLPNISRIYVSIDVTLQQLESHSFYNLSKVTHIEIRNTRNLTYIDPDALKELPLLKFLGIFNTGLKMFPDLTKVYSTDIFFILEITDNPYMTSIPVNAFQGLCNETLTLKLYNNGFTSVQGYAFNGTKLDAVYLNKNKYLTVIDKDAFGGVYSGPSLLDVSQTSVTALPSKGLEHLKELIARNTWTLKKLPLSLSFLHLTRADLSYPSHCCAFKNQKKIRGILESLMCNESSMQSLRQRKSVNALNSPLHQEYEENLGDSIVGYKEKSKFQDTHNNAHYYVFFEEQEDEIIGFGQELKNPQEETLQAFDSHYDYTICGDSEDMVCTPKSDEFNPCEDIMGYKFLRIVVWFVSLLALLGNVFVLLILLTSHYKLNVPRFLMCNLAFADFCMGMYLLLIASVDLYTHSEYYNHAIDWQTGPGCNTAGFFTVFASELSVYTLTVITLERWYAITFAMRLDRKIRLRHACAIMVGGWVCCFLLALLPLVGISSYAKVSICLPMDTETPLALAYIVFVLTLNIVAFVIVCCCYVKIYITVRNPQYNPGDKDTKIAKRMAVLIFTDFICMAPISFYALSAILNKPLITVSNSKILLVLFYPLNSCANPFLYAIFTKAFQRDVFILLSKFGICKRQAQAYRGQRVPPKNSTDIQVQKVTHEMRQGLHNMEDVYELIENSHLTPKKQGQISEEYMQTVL
Summary of the method: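 TSHR-HEK293 cells (800/well) plated 18 h, then compounds with Ro20-1724 and TSH at 1.5 ng/mL final, 30 min at room temperature. cAMP quantified by HTRF (cAMP-d2/anti-cAMP-cryptate, 1 h); 15 concentrations in triplicate.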

[8] = molecular target: Progesterone receptor (Homo sapiens) (UniProt P06401); experiment: qHTS assay to identify small molecule agonists of the progesterone receptor (PR) signaling pathway (AID 1346784; calls by dose curve; further: nearly all actives have a fitted effect of over 30% in size)
Sequence of Progesterone receptor (Homo sapiens) (P06401 whole entry, looked up): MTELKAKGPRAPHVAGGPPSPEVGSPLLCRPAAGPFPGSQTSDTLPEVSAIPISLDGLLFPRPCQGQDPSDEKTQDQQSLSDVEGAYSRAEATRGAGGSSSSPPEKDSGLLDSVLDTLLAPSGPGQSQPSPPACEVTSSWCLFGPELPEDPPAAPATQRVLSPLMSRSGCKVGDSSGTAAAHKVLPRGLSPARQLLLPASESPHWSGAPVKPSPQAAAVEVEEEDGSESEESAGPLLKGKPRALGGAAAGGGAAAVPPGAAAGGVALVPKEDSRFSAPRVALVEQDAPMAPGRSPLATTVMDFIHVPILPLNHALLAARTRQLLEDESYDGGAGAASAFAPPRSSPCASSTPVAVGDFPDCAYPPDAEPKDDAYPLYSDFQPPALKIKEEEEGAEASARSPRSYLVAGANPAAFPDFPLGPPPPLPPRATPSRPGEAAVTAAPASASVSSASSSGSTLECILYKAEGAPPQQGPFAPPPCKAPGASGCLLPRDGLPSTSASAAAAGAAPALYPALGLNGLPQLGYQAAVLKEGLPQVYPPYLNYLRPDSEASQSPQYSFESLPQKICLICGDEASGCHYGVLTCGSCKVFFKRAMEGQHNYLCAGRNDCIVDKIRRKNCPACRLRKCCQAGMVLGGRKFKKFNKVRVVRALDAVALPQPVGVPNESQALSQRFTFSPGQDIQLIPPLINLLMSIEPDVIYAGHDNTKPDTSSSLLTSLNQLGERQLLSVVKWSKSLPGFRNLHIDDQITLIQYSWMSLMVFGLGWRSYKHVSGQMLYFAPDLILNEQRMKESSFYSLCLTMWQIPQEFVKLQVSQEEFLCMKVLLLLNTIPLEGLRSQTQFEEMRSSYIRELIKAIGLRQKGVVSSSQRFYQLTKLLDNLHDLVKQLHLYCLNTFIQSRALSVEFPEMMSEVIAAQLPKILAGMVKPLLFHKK
Summary of the method: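 Beta-lactamase reporter read-out: after 16 hr compound treatment at 37C and a further 2 hr at room temperature with LiveBLAzer B/G FRET substrate, fluorescence was measured in PR-UAS-bla HEK 293T cells grown in 2% charcoal-stripped serum.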

[9] = molecular target: Progesterone receptor (Homo sapiens) (UniProt P06401); experiment: qHTS assay to identify small molecule antagonists of the progesterone receptor (PR) signaling pathway (AID 1346795; active means well fitted inhibition curve with a large enough effect in the signal ratio in the repeat runs, not every such curve was filed as active; the % refers to the signal ratio)
Summary of the method: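 Read-out is fluorescence from the LiveBLAzer B/G FRET substrate, cleaved by a UAS-controlled beta-lactamase in PR-UAS-bla HEK293T cells after 16 hr exposure to compound plus 1 nM promegestone (final), followed by 2 hr at room temperature.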

[10] = qHTS assay to identify small molecule antagonists of the progesterone receptor (PR) signaling pathway - cell viability counter screen (AID 1346798);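 further: HEK293T PR-UAS-bla cells stimulated with the agonist R5020; series mostly up to about 92 µM; nearly all actives have a fitted effect of over 50% in size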
Summary of the method: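 HEK293T PR-UAS-bla, 2% charcoal-stripped FBS; 4 hr pre-plate; cpd + R5020, 16 h 37C; LiveBLAzer read first; then CellTiter-Glo 30 min RT, luminescence.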

[11] = qHTS assay to identify small molecule agonists of the progesterone receptor (PR) signaling pathway - cell viability counter screen (AID 1346799; calls by dose curve; further: nearly all actives have a fitted effect of over 45% in size)
Summary of the method: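 Luminescence from CellTiter-Glo, added after the beta-lactamase FRET read in the same wells, gave cytotoxicity in PR-UAS-bla HEK293T cells treated with compounds for 16 hr at 37C.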

[12] = qHTS assay to identify small molecule antagonists of the TGF-beta/Smad signaling pathway - cell viability counter screen (AID 1346824); further: nearly all actives have a fitted effect of over 50% in size
Summary of the method: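 SBE-bla HEK 293T cells, incubated overnight, then compound plus 0.25 ng/mL TGF-beta1 (stock added) for 5 hr at 37 C. Viability was read in the same wells by CellTiter-Glo luminescence after 30 min at room temperature.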

[13] = qHTS assay to identify small molecule agonists of the TGF-beta/Smad signaling pathway - cell viability counter screen (AID 1346829); further: top concentration of the series differs between compounds; nearly all actives have a fitted effect of over 45% in size
Summary of the method: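 CellTiter-Glo luminescence readout; SBE-bla HEK 293T cells, overnight plating, compound 5 hr at 37 C/5% CO2, then bla substrate 2 hr RT, then CellTiter-Glo 30 min RT.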

[14] = qHTS assay to identify small molecule agonists of the TGF-beta/Smad signaling pathway (AID 1346859; active means well fitted activation curve with a large enough effect in the signal ratio in the repeat runs, not every such curve was filed as active; the % refers to the signal ratio; further: series mostly up to about 77 µM)
Summary of the method: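 SBE-bla HEK 293T, 4,000 cells/well, plated o/n; cpd in DMSO, 5 hr, 37 C/5% CO2; B/G FRET substrate 2 hr RT; ex 405, em 460/530 nm.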

[15] = molecular target: Thyrotropin-releasing hormone receptor (Homo sapiens) (UniProt P34981); experiment: qHTS assay to identify small molecule antagonists of the thyrotropin-releasing hormone receptor (TRHR) signaling pathway (AID 1346877; active means well fitted inhibition curve with a large enough effect in the repeat runs, not every such curve was filed as active; further: series mostly up to about 51 µM)
Sequence of Thyrotropin-releasing hormone receptor (Homo sapiens) (P34981 whole entry, looked up): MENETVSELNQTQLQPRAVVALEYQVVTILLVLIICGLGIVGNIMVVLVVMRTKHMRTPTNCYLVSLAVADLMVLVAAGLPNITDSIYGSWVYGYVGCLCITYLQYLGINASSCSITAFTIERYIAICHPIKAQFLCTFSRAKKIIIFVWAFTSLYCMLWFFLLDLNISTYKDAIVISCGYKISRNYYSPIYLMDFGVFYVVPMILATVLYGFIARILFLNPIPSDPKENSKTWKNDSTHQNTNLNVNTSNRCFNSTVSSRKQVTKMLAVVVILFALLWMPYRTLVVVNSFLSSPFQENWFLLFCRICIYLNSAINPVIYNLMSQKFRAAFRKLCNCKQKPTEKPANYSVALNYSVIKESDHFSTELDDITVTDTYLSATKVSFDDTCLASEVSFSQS
Summary of the method: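 Antagonist mode: after a 5 min room-temperature compound exposure, cells were stimulated with 1 nM (final) TRH. Dye-loaded TRHR-HEK293 cells were used, and calcium-dependent fluorescence was followed for 3 min, with 15-point titrations run in triplicate.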

[16] = molecular target: Thyrotropin-releasing hormone receptor (Homo sapiens) (UniProt P34981); experiment: qHTS assay to identify small molecule agonists of the thyrotropin-releasing hormone receptor (TRHR) signaling pathway (AID 1346891; calls by dose curve; further: series mostly up to about 58 µM)
Summary of the method: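 Intracellular calcium rise, read as fluorescence every second for 3 min, served as the agonist signal in dye-loaded HEK293 cells expressing TRHR; each compound ran at 15 concentrations in triplicate.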

[17] = qHTS assay to identify small molecule agonists of the estrogen receptor alpha (ER-alpha) signaling pathway in the presence of an antagonist - cell viability counter screen (AID 1259386); further: series mostly up to about 92 µM; nearly all actives have a fitted effect of over 30% in size
Summary of the method: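 Compounds tested at 15 concentrations for 22 h at 37C alongside 10.0nM (final) ICI-182,780 antagonist, in VM7Luc4E2 cells grown in phenol red-free, charcoal-stripped medium. Viability read by CellTiter-Fluor fluorescence after 1 h reagent incubation.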

Measured: Potency

c1ccc2ncccc2c1
not listed: [17]
inactive: all other assays above

CC1(C)OC(=O)NC1=O
not listed: [5] | [15] | [16]
inactive: all other assays above

NC[C@H](O)c1ccc(O)c(O)c1
not listed: [5] | [6] | [7] | [15] | [16]
inactive: all other assays above

COCCOCCOCCO
not listed: [5] | [9]
inactive: all other assays above

c1ccc2c(c1)ccc1cc3c(ccc4ccccc43)cc12
not listed: [7] | [17]
inactive: all other assays above

NCCN
not listed: [9] | [15] | [16] | [17]
inactive: all other assays above

CCCCCC=O
not listed: [17]
inactive: all other assays above
